# Screens (PubChem)
# Most compounds without a hit are left out; they make up all but 2.2% or so of the library.
# Shn3 inh set2 = Schnurri-3 reporter inhibition in Clone20 osteoblasts | Clone20 osteoblast Shn3 3'UTR firefly luciferase, 24 h | inhibition, % at 12.5 µM | actives 0.52% (n = 360,000);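 active = mean inhibition of at least 75% with every replicate also reaching 75%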;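 also: 0% = median of neutral control wells and 100% = pilot-screen positive control compound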
# EWS-Fli block = EWS/Fli transcriptional activity inhibition. A673 NR0B1-luciferase reporter, viability-normalised. inhibition, % at 12.6 µM. actives 0.67% (n = 350,000);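 active = mean inhibition of at least 50% after viability correction, with every replicate also passing that limit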;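 also: firefly luciferase signal divided by Alamar Blue viability fluorescence both relative to DMSO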
# EBV LMP1 NFkB = reduces LMP1-driven NF-kappaB luciferase signal; LMP1-induced NF-kappaB luciferase reporter cells, luminescence; inhibition, % at 12.5 µM; actives 0.69% (n = 350,000); in the data active = inhibition above about 41%;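 also: 0% = neutral control wells and 100% = reference inhibitor control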
# LGR2 antag = Drosophila LGR2 receptor signaling inhibition; HEK293 LGR2, CRE-luciferase, bursicon-stimulated, 4 h; inhibition, % at 9.99 µM; actives 0.35% (n = 380,000); AID 720647;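 active = drop in luminescence signal, shown as inhibition above about 50% in the replicate tests, limit read from the data, passing the limit was not always enough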;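 also: agonist challenge used bursicon conditioned medium at about half maximal strength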
# TRPM1 prom inh = inhibitors of MITF-driven TRPM1 promoter in melanoma cells; inhibition, % at 12.5 µM; actives 0.83% (n = 330,000); SK-MEL-5 TRPM1 promoter luciferase, 24 h; AID 488899;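 active = mean inhibition across replicates of 60% or more, whatever share of single replicates reaches that level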
# PAX8 inh HTS = inhibitors of PAX8 transcriptional activity in RMG-I cells | RMG-I TPO-luciferase reporter, SteadyGlo, 24 h | inhibition, % at 12.6 µM | actives 1.2% (n = 360,000) | AID 652154;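 active = mean replicate inhibition at least 60% with every replicate also reaching 60%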;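 also: luciferase light reporting Pax8 driven TPO promoter activity; plate controls were median of neutral control wells for no effect and mitoxantrone controls for full effect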
# Starred values were filed as active, the others as inactive; ? = inconclusive; · = no result shown.
SMILES,Shn3 inh set2,EWS-Fli block,EBV LMP1 NFkB,LGR2 antag,TRPM1 prom inh,PAX8 inh HTS
COc1ccc(C(=O)NN(C)c2nc(C(F)(F)F)nc3ccccc23)cc1,33.6,55.6*,8.9,-7.3,41.1,93.5*
CC(=O)N(C)C[C@@H]1Oc2ncc(C#Cc3ccncc3)cc2C(=O)N([C@H](C)CO)C[C@@H]1C,·,0.0,·,1.0,·,·
C[C@@H]1CN([C@@H](C)CO)C(=O)Cc2cc(NC(=O)Nc3cccc4ccccc34)ccc2O[C@H]1CN(C)C(=O)Nc1ccccc1,·,-10.8,·,7.3,·,2.3
O=C(Nc1ccc(Cl)cc1)N[C@@H]1CC[C@@H](CCn2cc(C3(O)CCCC3)nn2)O[C@@H]1CO,·,-12.0,·,9.1,·,5.0
CCCCC[C@H](O)/C=C/[C@H]1CCC(=O)[C@@H]1CCCCCCC(=O)N1CCCCC1CO (some centres not stated),28.3,2.7,10.5,23.5,13.3,70.0*
O=[N+]([O-])c1ccccc1S(=O)(=O)Oc1ccccc1/C=N/n1cnnc1,-7.8,2.7,-6.8,4.8,6.0,98.4*
Cc1ccc(/C=N/NC(=O)c2ccncc2)o1,-14.3,8.6,-8.0,1.3,-6.2,83.8*
C[C@@H]1CN([C@@H](C)CO)S(=O)(=O)c2ccc(C#Cc3ccncc3)cc2O[C@H]1CN(C)C(=O)C1CCCCC1,·,12.8,·,-2.1,·,?
Cc1ccc(NS(=O)(=O)c2ccccc2F)cc1S(=O)(=O)N1CCCCC1,-22.7,-0.9,4.0,10.1,·,13.5
CCCCCC[n+]1ccccc1/C=C/c1ccc(N(C)C)cc1,75.6,38.0,·,17.5,·,98.1*
Nc1c(N(CCC2=CCCCC2)C(=O)COc2ccc(F)cc2Cl)c(=O)[nH]c(=O)n1Cc1ccccc1,77.5,58.2*,6.1,-8.0,97.5*,8.7
C[C@H]1CN([C@@H](C)CO)S(=O)(=O)c2ccc(C#CCN(C)C)cc2O[C@@H]1CN(C)C(=O)c1ccccc1F,·,2.7,·,7.3,·,-11.4
O=C(Nc1cccc(NC(=O)c2cccs2)c1)c1ccc([N+](=O)[O-])o1,63.3,14.4,-57.2,18.3,97.7*,100.8*
Oc1ccc(C[C@H]2CN([C@@H](Cc3ccc(O)cc3)CN3CCC[C@@H]3CN3C(=S)NC[C@@H]3Cc3ccccc3)C(=S)N2CC2CCCCCC2)cc1,-21.0,34.5,·,7.6,·,88.6*
COc1ccc(NC(=O)CSc2nc3c(sc4ccccc43)c(=O)n2CCCN2CCCC2)cc1,-4.6,·,1.6,·,82.6*,·
CC[n+]1c(/C=C/c2ccc(OC)c(OC)c2)ccc2ccccc21,-107.7,-66.7,-48.0,-18.6,-73.6,-103.1
O=C(O)CSc1cc(NS(=O)(=O)c2cccc([N+](=O)[O-])c2)c2ccccc2c1O,56.7,-5.8,26.5,?,75.8*,28.9
CCCCNc1nc(=S)n(-c2ccccc2)c(C)c1C(C)=O,-9.4,12.1,6.5,20.7,64.3*,-4.3
CNC[C@H]1OCCCC[C@H](C)Oc2ccc(NC(=O)Nc3cccc4ccccc34)cc2C(=O)N([C@@H](C)CO)C[C@@H]1C,·,0.7,·,7.4,·,20.4
Oc1cccc(C(Nc2nccs2)c2ccc3cccnc3c2O)c1 (configuration not stated),91.1*,14.5,50.6*,36.1,47.8,74.6*
CCCC(=O)OCCNc1cc(Sc2nc3ccccc3[nH]2)c2nonc2c1[N+](=O)[O-],93.0*,·,11.5,-5.3,-4.6,85.6*
CCN(CC)CCCNc1nc(-c2ccccc2)nc2ccccc12,-9.0,·,-20.2,·,-7.9,·
Cc1ccc(S(=O)(=O)N(C)C[C@H]2Oc3ccc(NC(=O)c4ccncc4)cc3C(=O)N([C@@H](C)CO)C[C@H]2C)cc1,·,-1.5,·,-2.5,·,-16.3
COc1ccc2c3c(n(C)c2c1)[C@@H](CO)N(Cc1ccccc1F)CC31CCN(C(=O)C2CCC2)CC1,·,21.3,·,-1.9,·,·
CCn1c(/C=C/N(C)c2ccccc2)[n+](CC)c2ccc(Cl)cc21,72.7,·,18.7,21.5,65.5*,·
SMILES,Shn3 inh set2,EWS-Fli block,EBV LMP1 NFkB,LGR2 antag,TRPM1 prom inh,PAX8 inh HTS
COc1ccc(CCNc2ncnc3sccc23)cc1OC,90.6*,2.3,8.8,9.4,23.2,76.9*
C=CC[C@@H](CC(=O)N(CCO)Cc1ccccc1)C(=O)NC[C@@H](OC(=O)[C@@H](CC=C)Cc1ccc(F)cc1)c1ccccc1,9.3,4.0,2.0,13.0,9.8,41.6
O=C(C[C@@H]1CC[C@@H](NC(=O)c2ccncc2)[C@@H](CO)O1)NCC1CC1,·,2.1,·,-6.8,·,·
Cc1cccc(CS(=O)(=O)c2ncc(Cl)c(C(=O)Nc3nnc(C(C)C)s3)n2)c1,95.5*,·,56.3*,·,76.5*,·
COc1ccc(S(=O)(=O)Nc2cccc3c2O[C@H](CN(C)C)[C@H](C)CN([C@@H](C)CO)C3=O)cc1,·,-3.9,·,-4.6,·,7.1
COC(=O)C[C@H]1CC[C@H](N)[C@@H](CO)O1,·,-3.2,·,12.5,·,-3.8
Cc1ccc(NC(=O)O/N=C/c2c(C)nn(C(C)(C)C)c2C)cc1Cl,·,76.1*,75.4*,99.2*,83.0*,58.2
O=C(CCl)Nc1ccccc1Sc1ccc(Cl)cc1,40.8,·,11.2,·,63.6*,·
O=C(NC1=C(Nc2ccc(Cl)cc2)C(=O)c2ccccc2C1=O)c1ccccc1,-14.3,-7.8,-1.6,·,72.1*,46.9
O=C(Nc1ccc(NC(=O)c2ccc([N+](=O)[O-])o2)cc1Cl)c1ccco1,15.3,-48.2,-15.3,-19.6,27.6,32.8
CO[C@@H]1CN(C)C(=O)c2ccc(NC(=O)C3CC3)cc2OC[C@@H](C)N(CC2CCCC2)C[C@@H]1C,·,10.8,·,8.7,·,-17.2
COc1ccc(-n2nc3c(N4CCC(C(=O)NCc5cccc(C)c5)CC4)nnc(C)c3c2C)cc1,-22.9,·,-4.2,-11.7,95.1*,102.0*
N#CCCN(C(=O)COC(=O)c1nc(Cl)ccc1Cl)c1ccccc1,4.0,1.5,2.2,-3.6,0.0,-1.5
CCNc1ccc(Br)cc(C(=O)/C=C/c2ccc(Cl)cc2Cl)c1=O,-11.1,·,48.6*,·,27.0,·
C/C=C/c1cnc2c(c1)C(=O)N([C@@H](C)CO)C[C@H](C)[C@H](CN(C)C(=O)Nc1ccc(C(F)(F)F)cc1)O2,·,8.4,·,16.3,·,·
COc1ccc(C=NNC(=S)NN=Cc2ccc(OC)c(OC)c2)cc1OC,3.9,-38.3,-4.5,-65.9,-36.7,-117.9
COc1ccc2c3c(n(C)c2c1)[C@H](CO)N(C(=O)Nc1ccc(F)cc1)CC31CCN(C(=O)CN2CCOCC2)CC1,·,-8.1,·,-14.1,·,·
O=C(/C=C/c1ccc(Cl)c([N+](=O)[O-])c1)Nc1cccc(NC(=O)c2ccco2)c1,9.6,-8.8,7.4,56.7*,-10.1,-1.0
